Experimental data as given in PubChem BioAssay (EPA / NIEHS).
Several values for one entry are separate records, joined by “and”; a condition that tells them apart may be missing. Equal entries are not always repeated. Where a structure was tested more than once in an assay, its records may differ in their call. Activity calls are given as the source filed them. How the source made its calls: active means hit-call score of the fitted dose curve at least 0.9, where 1 is the maximum; inactive means score below 0.9.

read-out: Interferon-gamma inducible Protein 10 (IP10), CXCL10 (gene 3627); assay: BSK_BE3C_IP10: BioMAP Diversity Plus: BE3C Assay for Interferon-gamma inducible Protein 10 (IP10) Biomarker Activity (AID 2283034); settings: primary human bronchial epithelial cells; actives raise or lower the signal
Method: BSK_BE3C is a cell-based, multiplexed-readout assay that uses bronchial epithelial cell, a human lung primary cell, with measurements taken at 24 hours after chemical dosing in a 96-well plate.BSK_BE3C_IP10 is an assay component measured in the BSK_BE3C assay. It measures IP-10 antibody related to regulation of gene expression using ELISA technology.Data from the assay component BSK_BE3C_IP10 was analyzed into 1 assay endpoint. This assay endpoint, BSK_BE3C_IP10, was analyzed with bidirectional fitting relative to DMSO as the negative control and baseline of activity. Using a type of binding reporter, gain or loss-of-signal activity can be used to understand changes in the signaling as they relate to the gene CXCL10. Furthermore, this assay endpoint can be referred to as a primary readout, because this assay has produced multiple assay endpoints where this one serves a signaling function. To generalize the intended target to other relatable targets, this assay endpoint is annotated to the cytokine intended target family, where the subfamily is chemotactic factor.
The levels of cell surface (or secreted, indicated by the prefix "s") biomarker endpoints were measured by ELISA. Overt cytotoxicity to cells in confluent adherent cultures (all systems other than the BT system) was assessed by measuring total protein levels using sulforhodamine B (SRB) staining in parallel cultures at the time of biomarker measurements, indicated as SRB endpoints. For proliferation assays for adherent cell types, individual cell types are cultured at sub-confluence and relative cell numbers quantified by SRB staining at time points optimized for each system (48 h: 3C and CASM3C systems; 72 h: BT and HDF3CGF systems; 96 h: SAg system). SRB was performed by staining cells with 0.1% SRB after fixation with 10% TCA and reading wells at 560 nm.Viability and proliferation of PBMC (T cells) was quantified by Alamar Blue reduction for the SAg and BT systems. For PBMC viability (referred to as PBMC Cytotoxicity within the assay endpoint names), cells were plated (75,000/well in a 96-well plate) and then chemical samples added for 1 h before addition of activators, SEB and TSST-1 (20 ng/mL final concentration each). Cells were incubated for 90 h. Then, Alamar Blue (20 uL/well) (Invitrogen, Cat DAL1100) was added for 6 h, and the plates were read with a fluorescence microplate reader at 546/580 nm (excitation/emission). For PBMC proliferation, cells were plated and activated as above but incubated for only 16 h prior to addition of Alamar Blue. Plates were read after 6 h.

Q: How did the outcome turn out when `COc1c(Cl)ccc(Cl)c1C(=O)O` was run?
A: Its outcome is “inactive”.

Q: `CSC(=O)c1cccc2nnsc12` was tested. Which outcome did it give?
A: The outcome was “inactive”.

Q: How did the AC50 turn out when `S=C(S)NCCNC(=S)S.[Mn+2].[S-]C([S-])=NCCN=C([S-])[S-].[Zn+2]` was run?
A: Its AC50 is 15.2 µM (active).

Q: What about the outcome of the same compound?
A: The outcome was “inactive”.

Q: For `CCNc1nc(N)nc(Cl)n1`, which outcome is on record?
A: The outcome was “inactive”.

Q: For `CCCOC(=O)c1ccc(C(=O)OCCC)nc1`, which outcome is on record?
A: The outcome was “inactive”.

Q: `C=CCOC(Cn1ccnc1)c1ccc(Cl)cc1Cl` (stereo not given) was tested. Which outcome did it give?
A: Its outcome is “inactive”.

Q: `N#CSCSc1nc2ccccc2s1` was tested. Which AC50 did it give?
A: Its AC50 is 9.03 µM (active) and 11.8 µM (active).

Q: For `S=C([S-])NCCNC(=S)[S-].[Mn+2]`, which outcome is on record?
A: The outcome was “inactive”.

Q: For `COC(=O)c1ccc(I)cc1S(=O)(=O)NC(=O)Nc1nc(C)nc(OC)n1`, which outcome is on record?
A: The outcome was “inactive”.

Q: How did the outcome turn out when `CCN(CC)C(=O)c1cccc(C)c1` was run?
A: Its outcome is “inactive”.

Q: `O=C(c1ccc(O)cc1O)c1ccc(O)cc1O` was tested. Which AC50 did it give?
A: Its AC50 is 30.5 µM (active).

Q: Which outcome does the source give for `CCOC(=O)[C@H](C)Oc1ccc(Oc2nc3ccc(Cl)cc3o2)cc1` here?
A: Its outcome is “inactive”.

Q: Which outcome does the source give for `CCCCOC(=O)[C@@H](C)Oc1ccc(Oc2ccc(C(F)(F)F)cn2)cc1` here?
A: The outcome was “inactive”.

Q: With `CCC(C)OC(=O)N1CCCCC1CCO` (stereo not given) as the compound, how does the outcome read?
A: The outcome was “inactive”.

Q: `CCCOC(=O)NCCCN(C)C` was tested. Which outcome did it give?
A: The outcome was “inactive”.

Q: With `CCOC(=O)COc1cc(-n2ncc(C(F)(F)F)c(C)c2=O)c(F)cc1Cl` as the compound, how does the outcome read?
A: The outcome was “inactive”.

Q: For `CC(=O)S[C@@H]1CC2=CC(=O)CC[C@]2(C)[C@H]2CC[C@@]3(C)[C@@H](CC[C@@]34CCC(=O)O4)[C@H]12`, which AC50 is on record?
A: Its AC50 is 30.9 µM (active).

Q: Which AC50 does the source give for `CC(C)(c1ccc(O)cc1)c1ccc(O)cc1` here?
A: Its AC50 is 9.06 µM (active).

Q: And the outcome?
A: Its outcome is “inactive”.

Q: For `O=C(Nc1ccc([N+](=O)[O-])cc1Cl)c1cc(Cl)ccc1O`, which AC50 is on record?
A: The AC50 was 0.302 µM (active).

Q: With `C#C[C@]1(O)CC[C@H]2[C@@H]3CCC4=CC(=O)CC[C@@H]4[C@H]3CC[C@@]21CC` as the compound, how does the outcome read?
A: The outcome was “inactive”.

Q: For `CCSC(=O)N(CC(C)C)CC(C)C`, which outcome is on record?
A: Its outcome is “inactive”.

Q: For `CCCCC(CC)COC(=O)c1ccccc1C(=O)O` (stereo not given), which outcome is on record?
A: The outcome was “inactive”.

Q: With `COC(=O)CSc1cc(N=c2sc(=O)n3n2CCCC3)c(F)cc1Cl` as the compound, how does the outcome read?
A: Its outcome is “inactive”.

Q: For `Oc1ccc(C(c2ccc(O)cc2)C(Cl)(Cl)Cl)cc1`, which AC50 is on record?
A: The AC50 was 29.3 µM (active).

Q: How did the outcome turn out when `COC(=O)c1ccccc1C(=O)O` was run?
A: The outcome was “inactive”.

Q: Which outcome does the source give for `O=C(c1ccccc1)C1CCCCC1` here?
A: The outcome was “inactive”.

Q: Which AC50 does the source give for `Cc1nn(C)c(Oc2ccccc2)c1C=NOCc1ccc(C(=O)OC(C)(C)C)cc1` here?
A: The AC50 was 11.7 µM (active).

Q: Which outcome does the source give for `CCC(O)=C1C(=O)CC(C(=O)O)CC1=O` (stereo not given) here?
A: Its outcome is “inactive”.

Q: How did the outcome turn out when `CN(C)C(=O)Nc1ccc(Cl)c(Cl)c1` was run?
A: The outcome was “inactive”.

Q: Which outcome does the source give for `CCOC(=O)C(C)Oc1ccc(Oc2nc3ccc(Cl)cc3o2)cc1` (stereo not given) here?
A: Its outcome is “inactive”.

Q: Which outcome does the source give for `OB(O)O` here?
A: Its outcome is “inactive”.

Q: For `c1ccc2[nH]c(-c3cscn3)nc2c1`, which outcome is on record?
A: The outcome was “inactive”.

Q: How did the outcome turn out when `CCCCOCCOCCOCc1cc2c(cc1CCC)OCO2` was run?
A: The outcome was “inactive”.

Q: How did the AC50 turn out when `CCCN(CCC)c1c([N+](=O)[O-])cc(C(F)(F)F)c(N)c1[N+](=O)[O-]` was run?
A: Its AC50 is 32.6 µM (active).

Q: For `COC(=O)c1ccccc1S(=O)(=O)NC(=O)Nc1nc(OC(F)F)cc(OC(F)F)n1`, which outcome is on record?
A: Its outcome is “inactive”.

Q: How did the outcome turn out when `COC(=O)c1cccc(C)c1S(=O)(=O)NC(=O)Nc1nc(OCC(F)(F)F)nc(N(C)C)n1` was run?
A: Its outcome is “inactive”.

Q: `C#CCOC(=O)[C@@H](C)Oc1ccc(Oc2ncc(Cl)cc2F)cc1` was tested. Which outcome did it give?
A: The outcome was “inactive”.

Q: How did the outcome turn out when `O=C(O)c1ccccc1` was run?
A: Its outcome is “inactive”.
